Test results as given in PubChem BioAssay.

test: fission yeast growth modulation, primary screen, strain 972, OD600, 24 h, no modulator (AID 1090);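 also: basal condition with compound alone and no growth modifier present; test concentration not given here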; settings: S. pombe 972 growth, higher = more signal, called active from +8 up or from −8 down

z-score, inactive:
CO[C@@H]1COC(=O)CC=C[C@@H](C)[C@H](OC)COC(=O)CC=C[C@H]1C -0.761
O=C1O[C@H](c2ccccc2)[C@H](c2ccccc2)N2[C@H]1[C@@H](C(=O)Nc1nc3ccccc3s1)[C@]1(C(=O)Nc3ccc(C#CC4(O)CCCCCC4)cc31)[C@H]2c1ccc(O)cc1 -0.265
O=C1O[C@@H](c2ccccc2)[C@@H](c2ccccc2)N2[C@@H](c3ccccc3OCCO)[C@]3(C(=O)Nc4ccc(C#CC5=CCCCC5)cc43)[C@@H](C(=O)O)[C@H]12 -0.608
O=C1O[C@@H](c2ccccc2)[C@@H](c2ccccc2)N2[C@@H](c3ccc(O)cc3)[C@]3(C(=O)Nc4ccccc43)[C@@H](C(=O)N3CCN(c4ncccn4)CC3)[C@H]12 -1.95
C[N+](C)(C)CCCCNC(=O)[C@@H]1C[C@@H]2C(=O)N3CCC[C@H]3C(=O)N2[C@@H]1c1cccc(OCCO)c1 -1.74
C=CC[C@@]1(C(=O)N2CCOCC2)N=C(c2ccc(OCCCO)cc2)O[C@@H]1c1ccccc1 -1.61
CCC#CCN(Cc1ccccc1Br)[C@H](/C=C/c1ccccc1)[C@@H](O)Cc1ccccc1 0.266
O=C(NCc1ccccc1)c1ccc(Br)cc1[N+](=O)[O-] -1.08
CC(C)N1CC=CC23O[C@@H]4/C=C\CCCOC(=O)C4[C@H]2C(=O)N(CCCCCO)[C@@H]3C1=O (stereo not given in full) -1.16
O=C1OCC=C[C@H]2OC34C=CCN(Cc5ccccc5)C(=O)[C@H]3N(CCO)C(=O)[C@@H]4[C@@H]12 (stereo not given in full) 0.176
